Laboratory results as given in PubChem BioAssay (NCI).
The panel holds about 83,000 compounds, 20% with a hit somewhere; the sample as a whole holds those more often.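 Single-dose data. Exposure time 48 hours. Values below 10 considered active.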 Active and inactive are the calls of the source.

How the values were obtained:
Assay in all cases: NCI-60 one-dose screen, 48 h (100 = growth as untreated, 0 = no growth, -100 = all killed)
Details in all cases: 10 µM unless noted
HCT-15 colon = system: HCT-15 colon
HT29 colon = system: HT29 colon
SNB-75 CNS = system: SNB-75 CNS
SNB-19 CNS = system: SNB-19 CNS
U251 CNS = system: U251 CNS
PC-3 prostate = system: PC-3 prostate
SK-MEL-5 melanoma = system: SK-MEL-5 melanoma
UACC-62 melanoma = system: UACC-62 melanoma
LOX IMVI melanoma = system: LOX IMVI melanoma
SK-MEL-28 melanoma = system: SK-MEL-28 melanoma

Measured: growth

COc1ccc(/C=C2\c3cc(OC)c(OC)c(OC)c3CC[C@@H]2O)cc1F
inactive: HCT-15 colon 20.7% | HT29 colon 11.9% | SNB-75 CNS 14.5% | SNB-19 CNS 42.4% | U251 CNS 20.1% | PC-3 prostate 23.1% | SK-MEL-5 melanoma 23.8% | UACC-62 melanoma 34.2% | LOX IMVI melanoma 37.3% | SK-MEL-28 melanoma 70.1%

CCOC(=O)c1cnn(CC(C)O)c1NC(=O)NCc1cccc(F)c1 (stereo not given)
inactive: HCT-15 colon 107% | HT29 colon 84.3% | SNB-75 CNS 104% | SNB-19 CNS 107% | U251 CNS 97.4% | PC-3 prostate 73.3% | SK-MEL-5 melanoma 100% | UACC-62 melanoma 92.2% | LOX IMVI melanoma 97.1% | SK-MEL-28 melanoma 113%

CCOC(=O)NC(=S)n1oc(=O)c2ccccc21
inactive: HCT-15 colon 103% | HT29 colon 105% | SNB-75 CNS 94.7% | SNB-19 CNS 104% | U251 CNS 98.6% | PC-3 prostate 98.3% | SK-MEL-5 melanoma 108% | UACC-62 melanoma 93.3% | LOX IMVI melanoma 96.8% | SK-MEL-28 melanoma 103%

Oc1ccc(-c2nc3ccc4[nH]ncc4c3c3c2CCCC3)c(F)c1
active: SK-MEL-5 melanoma 3.31%
inactive: HCT-15 colon 15.8% | HT29 colon 42.5% | SNB-75 CNS 17% | SNB-19 CNS 60.5% | U251 CNS 38.3% | PC-3 prostate 33.8% | UACC-62 melanoma 11.7% | LOX IMVI melanoma 27.8% | SK-MEL-28 melanoma 17.5%

O=C(Nc1cc(Cl)cc(Cl)c1)Oc1c(Cl)c(Cl)c(Cl)c(Cl)c1Cl
inactive: HCT-15 colon 77.8% | HT29 colon 73.2% | SNB-75 CNS 71.3% | SNB-19 CNS 66.1% | U251 CNS 62.9% | PC-3 prostate 42.2% | SK-MEL-5 melanoma 41.5% | UACC-62 melanoma 65.7% | LOX IMVI melanoma 72.5% | SK-MEL-28 melanoma 84.8%

COc1ccc2c(c1)oc1c(C)c3c(c(C)c12)C(=O)N(CCOS(C)(=O)=O)C3=O
inactive: HCT-15 colon 102% | HT29 colon 101% | SNB-75 CNS 103% | SNB-19 CNS 95.4% | U251 CNS 108% | PC-3 prostate 96.5% | SK-MEL-5 melanoma 101% | UACC-62 melanoma 87.8% | LOX IMVI melanoma 90.3% | SK-MEL-28 melanoma 102%

COc1cc2c(c(OC)c1OC)CCC(c1cccc(C(=O)Nc3ccc(Br)cc3)c1)O2 (stereo not given)
inactive: HCT-15 colon 61% | HT29 colon 65.7% | SNB-75 CNS 61.8% | SNB-19 CNS 65.8% | U251 CNS 75.5% | PC-3 prostate 39.4% | SK-MEL-5 melanoma 55% | UACC-62 melanoma 53% | LOX IMVI melanoma 65.2% | SK-MEL-28 melanoma 76.9%

COc1ccc(-c2cc(C(=O)N3N=C(c4ccc(N)cc4)CC3c3ccc(Cl)cc3)c3ccccc3n2)cc1 (stereo not given)
inactive: HCT-15 colon 21.4% | SNB-19 CNS 48.3% | U251 CNS 15.2% | PC-3 prostate 26.1% | SK-MEL-5 melanoma 25.9% | UACC-62 melanoma 38.3% | LOX IMVI melanoma 33% | SK-MEL-28 melanoma 63.4%
active: HT29 colon -11.7% | SNB-75 CNS 5.79%

c1cc(OCCN2CCCC2)ccc1CNc1ccc2nc(CCC3CCCCC3)[nH]c2c1
inactive: SNB-75 CNS 64.1% | SNB-19 CNS 68.7% | PC-3 prostate 52% | UACC-62 melanoma 62.8%
active: HCT-15 colon 3.99% | HT29 colon 7.25% | U251 CNS 4.28% | SK-MEL-5 melanoma -96.5% | LOX IMVI melanoma -78.5% | SK-MEL-28 melanoma -85.3%

Cc1nc([P+](c2ccccc2)(c2ccccc2)c2ccccc2)c(N2CCCCC2)o1
inactive: HCT-15 colon 103% | HT29 colon 14.1% | SNB-75 CNS 37.9% | SNB-19 CNS 18.7% | U251 CNS 16.6% | PC-3 prostate 15.3% | UACC-62 melanoma 25.3% | LOX IMVI melanoma 24.5% | SK-MEL-28 melanoma 34.3%
active: SK-MEL-5 melanoma -32.3%

N=C(N)c1ccc(-c2ccc(-c3cc(Cl)cc(Cl)c3)s2)s1
active: HCT-15 colon -84.8% | HT29 colon -80.1% | SNB-75 CNS 3.24% | SNB-19 CNS -61.9% | U251 CNS -86.5% | UACC-62 melanoma -74% | LOX IMVI melanoma -82.4%
inactive: PC-3 prostate 35.6% | SK-MEL-5 melanoma 86.6% | SK-MEL-28 melanoma 33.7%

COc1ccc2c(c1)c(-c1nc(-c3ccc4ccccc4c3)cs1)cn2C
inactive: HCT-15 colon 73% | HT29 colon 51.3% | SNB-75 CNS 109% | SNB-19 CNS 99.8% | U251 CNS 91% | PC-3 prostate 87.1% | SK-MEL-5 melanoma 94.5% | UACC-62 melanoma 91.3% | LOX IMVI melanoma 86% | SK-MEL-28 melanoma 89.6%

COC(=O)c1sccc1-c1cc(O)c(C(=O)Nc2ccccc2)s1
inactive: HCT-15 colon 97.7% | HT29 colon 90% | SNB-75 CNS 72% | SNB-19 CNS 107% | U251 CNS 101% | PC-3 prostate 90.4% | SK-MEL-5 melanoma 102% | UACC-62 melanoma 91.2% | LOX IMVI melanoma 96.6% | SK-MEL-28 melanoma 110%
